Data: PubChem BioAssay (NCI)
This is part of a sample that, as a whole, favours compounds with a hit. Of some 79,000 tested, about 15% had one in any assay. No stated cut-off is given here; in the data, active means growth inhibition above about 70%; inactive means the rest. *1 amine or outer side, *2 acyl side, *3 side chain or, on linkers, in order; H or OH if unused. Where a SMILES comes first, the peptide text is derived from it. Bridges are numbered along the chain shown (N, C = ends). [ ]: non-standard residue; d: D form. The star is where a group is joined. ξ: configuration not given here. Fmoc = O=C(OCC1c2ccccc2-c2ccccc21)*; X9 = O=C(C(CCCCNO[*:3])N[*:1])[*:2]; Cbz = O=C(OCc1ccccc1)*; ξK = NCCCCC(N)C(=O)O

Tests used:
[1] = NCI Yeast Anticancer Drug Screen. Data for the rad50 strain (AID 155);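 further: 0% = growth of vehicle-only cultures of the same strain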; details: S. cerevisiae rad50 strain growth inhibition; at 50.0 µM; hits give high values
Outline: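 DNA repair mutant yeast, compound exposure, growth read-out; inhibition is taken relative to vehicle.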

[2] = NCI Yeast Anticancer Drug Screen. Data for the mec2-1 strain (AID 157); details: S. cerevisiae mec2-1 strain, at 50.0 µM, hits give high values
Outline: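 Cells of the genetically defined mec2-1 yeast strain are incubated with test compound. Inhibition of growth is calculated against vehicle-treated controls.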

[3] = NCI Yeast Anticancer Drug Screen. Data for the sgs1 mgt1 strain (AID 161);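 further: 0% = growth of cultures given vehicle only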; details: S. cerevisiae sgs1 mgt1 strain, at 50.0 µM, hits give high values
Outline: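 Mutant yeast exposed to compound; growth scored against vehicle-only wells.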

[4] = NCI Yeast Anticancer Drug Screen. Data for the cln2 rad14 strain (AID 165);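 further: 0% = growth equal to vehicle treated cultures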; details: S. cerevisiae cln2 rad14 strain, at 50.0 µM, hits give high values
Outline: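 The screen exposed genetically defined yeast (cln2 rad14) to test compounds and scored growth inhibition relative to vehicle-treated controls.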

[5] = NCI Yeast Anticancer Drug Screen. Data for the bub3 strain (AID 167); details: S. cerevisiae bub3 mutant strain, at 50.0 µM, hits give high values
Outline: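 In this screen, a yeast mutant lacking normal mitotic checkpoint function is challenged with compound. Relative growth versus vehicle gives the inhibition value.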

[6] = NCI Yeast Anticancer Drug Screen. Data for the mlh1 rad18 strain (AID 175); details: S. cerevisiae mlh1 rad18 strain growth inhibition; at 50.0 µM; hits give high values
Outline: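 Compound-treated yeast growth, normalised to vehicle controls. Strain bears defined DNA repair mutations.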

Measured: growth inhibition

O=c1nc(-c2ccccc2)cc(Cc2ccc3ccccc3n2)[nH]1
inactive: [1] 30.1% | [2] 25.8% | [3] 26.1% | [4] -29.8% | [5] 47% | [6] 28.9%

CSC(C(O)C(O)C(O)C(O)CO)n1cnc2c(=S)nc[nH]c21 (stereo not given)
inactive: [1] 1.1% | [2] 5.7% | [3] 5.75% | [4] 19.6% | [5] 11.3% | [6] 9%

CCCC(C)C(=O)O (stereo not given)
inactive: [1] 23.1% | [2] -1.95% | [3] 4% | [4] 23.1% | [5] 28.8% | [6] 19.9%

O=[N+]([O-])c1ccc2c(N3CCC(CCCC4CCN(c5ncnc6cc([N+](=O)[O-])ccc56)CC4)CC3)ncnc2c1
inactive: [1] 2.55% | [2] -16.7% | [3] 39% | [4] 19.2% | [5] -10.8% | [6] -2.9%

O=c1[nH]c2cc(Cl)ccc2nc1/C=C(\O)c1ccco1
inactive: [1] 7.55% | [2] -10.4% | [3] -16.1% | [4] 10.3% | [5] -33.6% | [6] 13.3%

Cn1nc(C(F)(F)C(F)(F)C(F)(F)F)nc1C(F)(F)C(F)(F)C(F)(F)F
inactive: [1] 12.6% | [2] 3.6% | [3] 4.45% | [4] -3.75% | [5] -2.15% | [6] 10.6%

O=[N+]([O-])c1ccc(Oc2ccc(S(=O)(=O)O)cc2)cc1
inactive: [1] 13.8% | [2] 6.5% | [3] -4.35% | [4] 7.4% | [5] 6.6% | [6] 2.5%

NCCCCC(NC(=O)OCc1ccccc1)C(=O)NCC(N)=O (stereo not given) (Cbz-[ξK]-Gly-NH2)
inactive: [1] 10.1% | [2] 8.5% | [3] 5% | [4] 4.05% | [5] 16.1% | [6] -30.2%

O=C(NC(=O)c1ccccc1)OC(c1ccccc1)C1CO1 (stereo not given)
inactive: [1] -0.7% | [2] 9.65% | [3] 11.4% | [4] 8.55% | [5] -34.1% | [6] 18.8%

CC1=NN(c2cccc([N+](=O)[O-])c2)C(=O)C1
inactive: [1] 13.9% | [2] -25% | [3] 10.7% | [4] -5.7% | [5] 16.8% | [6] 32.6%

N#CCCCCCCCCCCC(=O)O
inactive: [1] -24.6% | [2] -55.9% | [3] 1.95% | [4] 1.45% | [5] -59.4% | [6] -10.2%

C=CCN(N=O)C(=O)N(CCC)CCCC(NC(C)=O)C(=O)NCc1ccccc1 (stereo not given)
inactive: [1] -3.2% | [2] -27.2% | [3] -14.4% | [4] 22.6% | [5] 2.9% | [6] -14.2%

CC(=O)O[C@@H]1CC[C@@]2(C)C(=O)C34C[C@@]5(C)C([C@@H](C)CCCC(C)C)CCC5(C)[C@](O)(O3)C(=O)[C@H]4C2C1(C)C (stereo not given in full)
inactive: [1] 18.4% | [2] 24.6% | [3] 11.5% | [4] 1.8% | [5] -0.05% | [6] 27.1%

O=C1CC2C(=O)N(Cc3ccccc3)C1C(S(=O)(=O)c1ccccc1)C2S(=O)(=O)c1ccccc1 (stereo not given)
inactive: [1] 10.4% | [2] 9.4% | [3] 2.75% | [4] 26.9% | [5] -8.7% | [6] 23.9%

NC1=NS(=O)(=O)c2ccccc21
inactive: [1] 14.8% | [2] -11.7% | [3] 3.1% | [4] -48.7% | [5] -1.35% | [6] -1.55%

NC(=O)CNC(=O)C1CCCN1C(=O)C1CCCCNOC(=O)CCC(NC(=O)OCC2c3ccccc3-c3ccccc32)C(=O)NC(Cc2c[nH]c3ccccc23)C(=O)N1 (stereo not given) (Fmoc-EW[X9]PG-NH2; ester 1-3; configuration not given here)
inactive: [1] -16.5% | [2] -14.7% | [3] -22.2% | [4] 18.4% | [5] 4.1% | [6] -6.35%

COc1ccccc1/C=C(\C)C(=O)O
inactive: [1] 10.8% | [2] -15.3% | [3] -6.2% | [4] 0.05% | [5] -11.3% | [6] -16.1%

NC(=O)c1ccccc1NC(=O)Nc1ccc(Cl)cc1
inactive: [1] -3.6% | [2] 20.8% | [3] 13.8% | [4] -15.3% | [5] 21.5% | [6] 27%

COC(=O)c1cccc2c(N)c(N)cc(C(=O)OC)c12
inactive: [1] 17.5% | [2] 18.2% | [3] 24.8% | [4] 28.2% | [5] 9.3% | [6] 31.4%

COc1cc2cc(-c3ccccn3)nc(N)c2cc1OC
inactive: [1] 29.2% | [2] 9.35% | [3] 39.5% | [4] 2.55% | [5] -1.5% | [6] 9.95%
